Cycloheximide cs: Cycloheximide Counterscreen for Small Molecule Inhibitors of Shiga Toxin; 300,000 tested, 12% active; max response, %; AID 2314, 2010; cell reporter, cycloheximide protein synthesis inhibition counterscreen; in the data active means max response mostly above about 13%, no sharp cut-off; inactive means mostly below about 14%; further: read at 38.3 µM for the half of the compounds with a filed dose; 0% is about no effect
Pf growth 96h: Primary qHTS for delayed death inhibitors of the malarial parasite plastid, 96 hour incubation; P. falciparum luciferase reporter growth, 96 h; Potency, µM (series often up to 28.7 µM), without a hit: top-dose activity change, negative = inhibition, usual class: inhibitors; 320,000 tested, 6.9% active; further: potency means the concentration at half of the fitted maximal effect; on the % scale 0 is the no-effect control and ±100 the full control effect
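P. falciparum expressing integrated firefly luciferase, in erythrocytes at 2% hematocrit, 0.05% parasitemia, incubated with compounds 96 h at 37 C, 5% CO2. Growth inhibition read as loss of luminescence; two-generation exposure targets delayed-death apicoplast inhibitors.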
LmPK inhibitor: qHTS Assay for Inhibitors of Leishmania Mexicana Pyruvate Kinase (LmPK) | purified LmPK, Kinase-Glo ATP luminescence, 1 h | Potency, µM (top dose mostly 57.5 µM), inactives show top-dose activity change, negative = inhibition, most hits filed as inhibitors | 290,000 tested, 0.37% active | AID 1721, 2009; further: potency means the concentration at half of the fitted maximal effect; on the % scale 0 is the no-effect control and ±100 the full control effect
Target sequence (Q27686 whole entry, looked up): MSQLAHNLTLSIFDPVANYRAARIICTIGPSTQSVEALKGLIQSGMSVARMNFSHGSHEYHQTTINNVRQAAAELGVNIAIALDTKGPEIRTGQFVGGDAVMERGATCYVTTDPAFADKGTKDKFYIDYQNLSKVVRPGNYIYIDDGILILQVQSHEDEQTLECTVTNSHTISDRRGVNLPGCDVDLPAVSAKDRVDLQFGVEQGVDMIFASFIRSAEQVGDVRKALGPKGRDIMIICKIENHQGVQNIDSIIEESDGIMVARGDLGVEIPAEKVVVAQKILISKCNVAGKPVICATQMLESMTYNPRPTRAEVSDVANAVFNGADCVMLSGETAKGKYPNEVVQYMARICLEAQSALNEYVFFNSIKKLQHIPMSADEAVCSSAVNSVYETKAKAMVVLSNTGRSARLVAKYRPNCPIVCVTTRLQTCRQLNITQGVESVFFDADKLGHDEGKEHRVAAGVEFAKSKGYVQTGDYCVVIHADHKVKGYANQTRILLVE
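Kinase-Glo luminescence read after 1 h RT reaction of 0.1 nM LmPK with 0.5 mM PEP and 0.1 mM ADP. Activity scaled between uninhibited and enzyme-free controls.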
Shiga inhibitor: A qHTS for Small Molecule Inhibitors of Shiga Toxin. Vero cells, Shiga toxin protein synthesis inhibition reporter. inhibition, % at 38.7 µM. 290,000 tested, 9.2% active. AID 2315, 2010; in the data active means inhibition mostly above about 28%, no sharp cut-off; inactive means mostly below about 43%; further: 0% is about no effect
Pf growth 48h: Primary qHTS for delayed death inhibitors of the malarial parasite plastid, 48 hour incubation; P. falciparum luciferase growth in erythrocytes, 48 h; Potency, µM (titrated, usually from 28.7 µM), inactives show at the top dose activity change, negative = inhibition, usual class: inhibitors; 310,000 tested, 5.9% active; AID 504832, 2011; further: potency means the concentration at half of the fitted maximal effect; on the % scale 0 is the no-effect control and ±100 the full control effect
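Compounds are pin-transferred into medium, infected erythrocytes (2% hematocrit, 0.1% parasitemia final) are added, and plates sit one parasite generation at 37 C in 5% CO2. Detection reagent is then added and luminescence measured.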
* hit, by the source's call; i = inactive; ? = inconclusive; / = no result given; ! = not confirmed by another sample; [ ] = another dose, or the depositor's remark. Most compounds without a hit are left out; they make up all but 22% or so of the library. Unless noted, the call rests on the fitted dose curve; in most records, active means well fitted inhibition curve with a large enough effect; inconclusive means small, poorly fitted or top-dose-only effect, or another doubt; inactive means no such curve, though single readings can be large or run the other way.

SMILES | Cycloheximide cs | Pf growth 96h | LmPK inhibitor | Shiga inhibitor | Pf growth 48h
CC(C)C(=O)Nc1ccc(-c2nc3ccccc3c(=O)o2)cc1 | -1.9 | 12.0% | -16.5% | -0.7 | 25.6%
Cn1c(CNC2CCCCC2)nc2ccccc21 | 9.8 | ? | -6.9% | -3.4 | 4.5%
Oc1ccc(N=Nc2ccc3c(c2)OCO3)c2ccccc12 | 58.0* | ? | -15.0% | 77.9* | ?
Cn1c(-c2ccc(F)cc2)cnc1NCc1cccc([N+](=O)[O-])c1 | -2.6 | ? | -7.2% | -3.8 | 5.6%
O=S(CC(O)COCc1ccc(Cl)cc1)c1ccccn1 (stereo not given) | -2.2 | / | 3.0% | -13.2 | 6.9%
COn1c(-c2ccccc2)nc2ccc(Cl)cc21 | 31.0* | 49.8% | -12.1% | 71.9* | 31.8%
COCCN(C(=O)COC(=O)CCC(=O)c1ccc(Cl)cc1)c1c(N)n(Cc2ccccc2)c(=O)[nH]c1=O | -2.5 | 8.3% | -6.0% | 0.6 | 4.5%
O=C(Cc1ccccc1)N/N=C/c1ccc(OCC(=O)Nc2ccccc2)cc1 | 9.0 | ? | 3.9% | 30.2 | ?
O=C(Cn1nnc(-c2cccs2)n1)NNC(=O)c1ccccc1Cl | 6.2 | 17.8% | 1.3% | -13.3 | 33.7%
O=C1CCC(C(=O)Nc2ccccc2N2CCCC2)=NN1 | / | 1.0% | / | / | 2.1%
Cc1nc2cc(NC(=O)c3ccco3)ccc2n1C | 23.6* | 131.8% | -19.2% | 18.9 | 111.5%
COc1cccc(N/C=C/C(=O)c2ccc(C)cc2)c1 | 20.7* | 144.7% | -6.2% | 62.6* | 0.0%
COc1ccc(Cl)cc1NC(=O)C/C(C)=N/NC(=O)CCc1ccccc1 | -2.1 | 14.4% | 6.3% | -2.6 | 0.8%
Cc1ccc(NC(=O)C2CCCN2C(=O)c2cccs2)c(C)c1 (stereo not given) | -4.2 | 24.3% | 5.0% | -8.8 | 17.0%
COc1ccc(/C=C/C(=O)NC(=S)N2CCSCC2)cc1 | 36.6* | 246.9% | -8.9% | 48.9 | 7.7%
CCOc1ccc(NC(=O)CCC(=O)O)cc1 | -2.9 | ? | 2.4% | -13.2 | 13.1%
O=C(CN(Cc1ccc(F)cc1)C(=O)CNS(=O)(=O)c1ccccc1)NCC1CCCO1 (stereo not given) | -3.8 | 5.0% | 3.0% | 8.9 | 2.3%
COc1ccc(NC(=O)CSc2nc3ncccc3[nH]2)cc1OC | -2.0 | / | 0.5% | 27.8 | 21.4%
Cc1ccc(Cn2ccc(NC(=O)c3cc(-c4ccco4)on3)n2)cc1 | 13.6 | 18.7% | -0.4% | 14.2 | 10.4µM*
O=[N+]([O-])c1cccc(-c2noc(-c3cccs3)n2)c1 | 34.0* | i | -10.0% | 77.7* | 227.4%
CCCNC(=O)c1ccc(N2CCC3(CC2)CC(c2cccc(Br)c2)=NO3)c(N)c1 | / | ? | / | / | 11.7µM*
COc1ccc(OC)c(-c2nnc(-c3ccc(C)o3)o2)c1 | 35.9* | 183.1% | -5.4% | 74.7 | 10.4µM*
O=C(Nc1nccs1)c1ccc(COc2c(F)c(F)cc(F)c2F)cc1 | 56.1* | 24.6% | 0.2% | 79.5* | ?
O=C(CSc1nnc(Cc2cc(=O)[nH]c(=O)[nH]2)n1-c1ccc(F)cc1)NC1CCCC1 | -1.8 | 5.86µM* | 0.4% | -8.4 | /
O=C(NCCCN1CCOCC1)c1cnccn1 | -2.3 | 48.3% | 2.7% | 18.7 | -13.8%
SMILES | Cycloheximide cs | Pf growth 96h | LmPK inhibitor | Shiga inhibitor | Pf growth 48h
Oc1cc(OCc2ccccc2)ccc1-c1[nH]ncc1-c1ccccc1 | 0.2 | ? | 1.9% | -4.8 | ?
CCOCCc1nnc(NC(=O)CCS(=O)(=O)c2ccccc2)s1 | -2.2 | 243.6% | -8.1% | -5.2 | -9.0%
NC(=O)c1cc(NC(=O)c2cc(Br)c(Br)s2)cc(C(N)=O)c1 | -1.9 | 8.28µM* | -1.1% | -4.1 | -15.2%
CCc1ccc2[nH]c(=O)c(CN(CCCN3CCOCC3)C(=O)Nc3cccc(Cl)c3)cc2c1 | -5.9 | / | -2.7% | -8.4 | 5.22µM*
Clc1ccc2c(NNc3ccccc3Cl)ccnc2c1 | -2.8 | ? | -0.8% | -22.2 | ?
Cc1cccc(OC(C)C(=O)Nc2cc(Cl)ccc2-n2cncn2)c1 (stereo not given) | / | ? | / | / | 4.15µM*
CCCCn1c(C)csc1=Nc1cccnc1 | -2.9 | ? | -1.0% | 8.8 | -0.6%
CC(C)=CCCN1CCC(NC(=O)C(O)(c2ccccc2)C2CCCC2)CC1 (stereo not given) | -6.1 | / | / | -7.1 | /
Cc1cccc(NC(=O)/C(C#N)=C/c2ccccc2O)n1 | 39.6* | 8.1% | -6.6% | 77.8* | 2.2%
CC(C)OCCCN1CN(S(=O)(=O)c2cccc(Cl)c2)c2nc3ccccc3nc21 | 22.5* | 9.28µM* | -0.2% | 37.7* | ?
Cc1cc(-n2c(C)cc(C(=O)CN3C(=O)NC4(CCCCC4)C3=O)c2C)no1 | 9.7* | 19.5% | 6.3% | 10.6 | 13.1µM*
COc1cccc(NC(=S)NC(=O)c2cccnc2)c1 | 17.9* | 121.5% | -6.8% | 39.1* | -4.1%
C=CCn1c(NS(=O)(=O)c2ccccc2)c(S(=O)(=O)c2ccc(C)cc2)c2nc3ccccc3nc21 | 8.7 | ? | 0.8% | 15.6 | 3.29µM*
Nc1c(C(=O)Nc2ccc3c(c2)OCCO3)nnn1Cc1ccc(F)cc1 | / | 97.9% | / | / | 58.9%
CCCCCCCCCCCCCCCCn1cc[n+](C)c1 | -2.2 | 2.08µM*! | 3.1% | -19.0 | 3.29µM*
O=C1CN(Cc2ccccc2)C(=NCc2ccco2)S1 | -2.4 | -3.8% | 1.9% | 4.1 | 1.85µM*
CC1Cc2cc(/C(O)=C3/C(=O)C(=O)N(Cc4ccco4)C3c3cccs3)ccc2O1 (stereo not given) | 45.8* | -15.2% | -0.3% | 86.7* | 41.1%
COCCCNC(=O)CCCC(=O)NCCCOC | -5.8 | 119.5% | -1.9% | -15.2 | 8.4%
Cc1ccc2cc3c(N)c(C(=O)N4CCOCC4)sc3nc2c1 | 29.6* | 0.0% | -20.3% | 103.2* | 128.3%
Cc1c(C(=O)N2CCN(Cc3ccccc3)CC2)oc2c1C(=O)CCC2 | 2.2 | 22.8% | 0.9% | 1.8 | -7.4%
O=C(Cn1cccc1C(=O)c1ccccc1)NCc1ccc(Cl)cc1 | -4.1 | -1.4% | 3.9% | 16.4 | 16.2%

Screens from PubChem BioAssay.
